# Results filed as inconclusive are left out. A number with no mark means an inactive call. Calls follow the shape of the dose curve; as a rule, active = well fitted cell-killing curve with a large enough effect; inconclusive = small, poorly fitted or top-dose-only effect; inactive = no such curve, though single readings can be large or run the other way.
# Assay: qHTS of pediatric cancer cell lines to identify multiple opportunities for drug repurposing: Primary screen for NB1643 cells (AID 1347099); also: nearly all actives have a fitted effect of over 50% in size
# Conditions: NB1643 neuroblastoma viability, CellTiter-Glo luminescence, 48 h; series mostly up to 46 µM; activity change, negative = cytotoxic: at the top concentration
# Source text: Drug repurposing or repositioning has been offered as a strategy for drug development in oncology programs. This approach has special potential for childhood cancers and other rare or orphan diseases, where the expected return on new drug development has been a disincentive to pharmaceuticals. […] In this project we exploit the poly-pharmacology of drugs to discover new indications via phenotypic screening of a panel of 19 well-characterized cell lines derived from solid tumors seen in children and adolescents. The goal is to identify approved drugs with previously unrecognized anticancer properties that has the potential to reveal new mechanisms and biological processes involved in carcinogenesis or drug resistance. We employed a titration-based paradigm (quantitative high-throughput screening or qHTS), where all compounds were tested at multiple concentrations for their effect on cell viability. Concentration-response curves (CRCs) were derived directly from the primary screen, and both potency and efficacy values were used to identify compounds with robust bioactivity profiles. We screened the NIH Chemical Genomics Center (NCGC) Pharmaceutical Collection (NPC) and Mechanism Interrogation Plate (MIPE) small molecule collections of approved and investigational compounds against these cell lines; and measured metabolically active cells after 48 hours of compound treatment as a proxy for cell viability. […] Assay Submitter: Nathalia J. Martinez, National Center for Advancing Translational Sciences, National Institutes of Health, Rockville, MD, USA; email: natalia.martinez@nih.gov Shen, M et al. Quantitative high-throughput phenotypic screening of pediatric cancer cell lines identifies multiple opportunities for drug repurposing. Oncotarget 2017 Dec 19;9(4):4758-4772. PMID 29435139.
# The cells were obtained from University of North Carolina (UNC), Pediatric Preclinical Testing Program (PPT), and Coriell Institute (CI). qHTS cell viability assay: Cells were assayed in growth media at a density of 500-1,000 cells/well. Five microliters of cells were dispensed into 1,536-well, white, solid-bottom, TC-treated plates (Greiner Bio One) using a multidrop dispenser and incubated at 37 degrees C, 5% CO2, under a humidified atmosphere for 5 hours. Twenty-three nanoliters of compounds and controls (neutral control DMSO or positive control bortezomib at final concentration of 2.3 µM) were subsequently transferred by Kalypsys pintool. For primary screens, the MIPE collection was tested at 11-point dilutions (final concentrations range from 0.78 nM to 46 µM) and the NPC collection at 8-point dilutions (final concentrations range from 0.59 nM to 46 µM). Compounds tested in follow-up screens were assayed at 11-point dilutions. Cells were incubated for 48 hours, followed by addition of 3 µL of CellTiter-Glo (Promega). After a 15 min incubation at room temperature, samples were analyzed for luminescence intensity using a ViewLux High-throughput CCD imager equipped with clear filters.
row,SMILES,"activity change, negative = cytotoxic"
1,C[C@@H]1O[C@@H](OC[C@H]2O[C@@H](Oc3c(-c4ccc(O)c(O)c4)oc4cc(O)cc(O)c4c3=O)[C@H](O)[C@@H](O)[C@@H]2O)[C@H](O)[C@H](O)[C@H]1O,9.55%
2,NC(=O)N[C@@H](CCC(=O)O)C(=O)O,14.4%
3,Nc1ccc(S(=O)(=O)c2ccc(N)cc2)cc1,18.4%
4,Cc1ccsc1/C=C/C1=NCCCN1C,4.01%
5,CCOc1ccc(C(=O)OCCN(CC)CC)cc1,-9.9%
6,COc1ccc2cc(CCC(C)=O)ccc2c1,14.7%
7,COC(=O)c1ccc(O)cc1,-25.4%
8,CCOc1ccccc1O[C@H](c1ccccc1)[C@H]1CNCCO1,5.1%
9,OC[C@@H](O)[C@@H](O)[C@H](O)[C@H](O)CO,4.78%
10,CC(=O)NCc1c(I)c(NC(C)=O)c(I)c(C(=O)O)c1I,13.9%
11,O=C(Cn1ccnc1[N+](=O)[O-])NCc1ccccc1,5.22%
12,C[N+]1(C)CCCC(OC(=O)C(O)(c2ccccc2)c2ccccc2)C1 (stereo not given),6.53%
13,NC(N)=NCCN1CCCCCCC1,6.64% [at 0.597 µM]
14,CC(=O)[C@@]1(O)CC[C@H]2[C@@H]3C[C@H](C)C4=CC(=O)C=C[C@]4(C)[C@@]3(F)[C@@H](O)C[C@@]21C,28.8%
15,C[N+](C)(C)CC(O)CC(=O)[O-] (stereo not given),-5.08%
16,Cc1[nH]c(C)c(Cl)c(=O)c1Cl,-5.07% [at 16.1 µM]
17,NC(=O)CCCCC1CCSS1 (stereo not given),14.7%
18,CCOC(N)=O,7.04%
19,Cc1c(C(=O)NCCO)[n+](=O)c2ccccc2n1[O-],0.738%
20,O=C(O)CCCc1ccccc1,-2.31%

row,SMILES,"activity change, negative = cytotoxic"
1,NC(=O)CC[C@@H](N)C(=O)O,-4.09%
2,CC(=O)OC[C@H]1O[C@@](COC(C)=O)(O[C@H]2O[C@H](COC(C)=O)[C@@H](OC(C)=O)[C@H](OC(C)=O)[C@H]2OC(C)=O)[C@@H](OC(C)=O)[C@@H]1OC(C)=O,7.67%
3,O=C1C(c2[nH]c3ccccc3c2O)=Nc2ccccc21,17.2%
4,Cc1ccc(S(=O)(=O)NC(=O)NC2CCCCC2)cc1,8.15%
5,CCCCCCCCCCC(CO)CCCCCCCC (stereo not given),16.7%
6,CC(C)=CCC/C(C)=C/CO,0.78%
7,CCN[C@H]1CN(CCCOC)S(=O)(=O)c2sc(S(N)(=O)=O)cc21,15.1%
8,O=S1(=O)OC(c2ccc(O)cc2)(c2ccc(O)cc2)c2ccccc21,-12.1%
9,C=CCOc1ccccc1OCC(O)CNC(C)C (stereo not given),0%
10,CC(=O)N[C@H]1[C@H]([C@H](O)[C@H](O)CO)OC(C(=O)O)=C[C@@H]1N=C(N)N,7.44%
11,C=CCN1C[C@H](C(=O)N(CCCN(C)C)C(=O)NCC)C[C@@H]2c3cccc4[nH]cc(c34)C[C@H]21,14%
12,NNC(=O)CP(=O)(c1ccccc1)c1ccccc1,0%
13,CC[N+](CC)(CC(=O)Nc1c(C)cccc1C)Cc1ccccc1,3.52%
14,C[C@@H]1CCC[C@H](C)N1,16%
15,OCC(O)CS (stereo not given),10.2%
16,CC(N)CCCC(C)(C)O (stereo not given),19.3%
17,CNc1c2c(nn1C)CCCC2,17.6%
18,CCCCCCCCCCCCCCCCC(C(=O)O)C(O)(CC(=O)O)C(=O)O (stereo not given),7.07%
19,CCN1CC(CCN2CCOCC2)C(c2ccccc2)(c2ccccc2)C1=O (stereo not given),8.09%
20,CCN(CC)S(=O)(=O)c1ccc(C(=O)O)cc1,-3.39%
